# In the supplement of paper PMC10646978:
# ± gives the standard deviation.
# Assays:
# Conditions in all cases: modulator concentration 10 µM
# [1] = test system: RAW-Dual (murine macrophage reporter line); assay: NF-kB reporter (SEAP) activity fold change vs agonist alone; higher = enhanced NF-kB activity
# How it was run: (§1)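 In 384-well plates holding 50 000 RAW-Dual murine macrophage reporter cells per well, compound at 10 μM final was pre-incubated for 1 hour at 37 °C, after which a PRR agonist was added overnight. Supernatant SEAP read with QUANTI-Blue at 620 nm absorbance reported NF-κB, and Lucia luciferase read with QUANTI-Luc luminescence reported IRF. Fold change values come from dividing each reporter signal by the mean of agonist-only control wells on the same plate, averaged over replicate plates with propagated errors.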
# [2] = test system: RAW-Dual (murine macrophage reporter line); assay: IRF reporter (Lucia luciferase) activity fold change vs agonist alone; higher = enhanced IRF activity
# How it was run: as §1
# [3] = test system: RAW-Dual (murine macrophage reporter line); assay: viability score (confluency relative to resting cells, overnight) (fraction); higher = more viable, active = viable (0.7 or more)
# How it was run: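 Two confluency masks, generated with IncuCyte software over all imaged wells, were applied to IncuCyte images of RAW-Dual macrophages. The cells, in 384-well plates, had been exposed overnight to 10 μM final compound. The viability score is confluency as a fraction of resting cells, and a compound met the cutoff only with both masks above 70% of resting cells.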
# [4] = agonist: CpG ODN 1826 0.5 ug/mL
Compound,"NF-kB reporter [1, 4]",NF-kB reporter ([1]; agonist: LPS 0.1 ug/mL),NF-kB reporter ([1]; agonist: MPLA […]),IRF reporter ([2]; agonist: 3'3'-cGAMP 10 ug/mL),IRF reporter ([2]; agonist: LPS 0.1 ug/mL),IRF reporter ([2]; agonist: MPLA […]),viability score [3]
COCCOCC1CCN(C(=O)c2cc(-c3cccc(OC)c3)n[nH]2)CC1,1.09 ± 0.076,0.967 ± 0.092,0.992 ± 0.051,0.957 ± 0.039,1.04 ± 0.059,0.985 ± 0.2,0.995 (active)
C[C@H](Oc1cc(-c2cnn(C3CCNCC3)c2)cnc1N)c1c(Cl)ccc(F)c1Cl,0.85 ± 0.069,0.896 ± 0.11,0.942 ± 0.08,1.03 ± 0.047,1.1 ± 0.23,1.17 ± 0.38,0.998 (active)
O=C1c2ccccc2C(=O)c2c1ccc(O)c2O,1.03 ± 0.098,1.06 ± 0.054,1.02 ± 0.027,0.948 ± 0.084,0.949 ± 0.039,0.978 ± 0.076,0.999 (active)
c1ccc(CSc2nnc(-c3ccncc3)[nH]2)cc1,1.08 ± 0.085,0.945 ± 0.097,1.04 ± 0.028,0.582 ± 0.033,0.888 ± 0.043,0.872 ± 0.09,0.996 (active)
O=C(c1cccs1)c1nc2c(n1O)CCCCC2,1.01 ± 0.079,1.02 ± 0.076,0.967 ± 0.069,0.992 ± 0.056,1.17 ± 0.18,0.858 ± 0.085,0.899 (active)
O=C1CSC(=S)N1c1ccc(Cl)cc1,0.606 ± 0.049,0.665 ± 0.077,0.854 ± 0.059,0.389 ± 0.059,0.673 ± 0.03,0.869 ± 0.11,0.988 (active)
COc1cc2nc(N3CCN(C(=O)c4ccco4)CC3)nc(N)c2cc1OC.Cl,0.888 ± 0.21,1.12 ± 0.056,0.953 ± 0.079,0.9 ± 0.032,1.22 ± 0.14,1.33 ± 0.2,1 (active)
CC(=O)Nc1ccc(NC(=O)COc2ccc(Br)c(C)c2)cc1,0.902 ± 0.15,1.09 ± 0.097,0.95 ± 0.087,0.997 ± 0.026,1.27 ± 0.36,1.22 ± 0.17,1.01 (active)
N#CC(=Cc1c(F)cccc1Cl)C(=O)Nc1ccc(Cl)cc1,1.08 ± 0.22,0.977 ± 0.077,0.952 ± 0.079,0.746 ± 0.17,1.3 ± 0.22,1.25 ± 0.13,1.01 (active)
CC(C)(C)NCC(O)COc1cccc2c1C[C@H](O)[C@H](O)C2 (some centres not stated),1.03 ± 0.091,0.97 ± 0.051,0.971 ± 0.034,0.892 ± 0.05,0.976 ± 0.032,0.961 ± 0.11,0.981 (active)
O=C(O)c1ccc(NC(=O)c2cccc(F)c2)cc1,1.09 ± 0.091,1.01 ± 0.1,0.962 ± 0.061,0.963 ± 0.035,1.08 ± 0.056,0.994 ± 0.18,0.998 (active)
c1cc2c3c(cccc3c1)-c1nc3ccccc3nc1-2,0.993 ± 0.17,1.09 ± 0.13,1.02 ± 0.095,0.984 ± 0.026,1.32 ± 0.15,1.59 ± 0.3,1.01 (active)
COc1c(Cl)ccc(Cl)c1C(=O)NCc1ccccc1,0.812 ± 0.13,1.01 ± 0.12,1.06 ± 0.11,1.15 ± 0.03,1.25 ± 0.14,1.33 ± 0.25,1 (active)
Cc1cccc(OCC(=O)Nc2cccc([N+](=O)[O-])c2)c1C,0.982 ± 0.16,1.17 ± 0.14,1.03 ± 0.11,0.947 ± 0.028,1.21 ± 0.23,1.24 ± 0.21,0.974 (active)
COc1ccc(C=NNc2nc(-c3ccccc3)cc(-c3ccc(Br)cc3)n2)c(OC)c1,0.918 ± 0.091,0.94 ± 0.1,1.03 ± 0.12,0.96 ± 0.03,1.08 ± 0.12,1.08 ± 0.17,1.03 (active)
COC(=O)C1=CN(CC2CCCO2)C=C(C(=O)OC)C1c1ccccc1OC (configuration not stated),0.826 ± 0.066,0.849 ± 0.059,1.3 ± 0.37,0.996 ± 0.059,1.34 ± 0.094,1.41 ± 0.16,1.02 (active)
CC[C@@]1(O)C(=O)OCc2c1cc1n(c2=O)Cc2cc3c(CN(C)C)c(O)ccc3nc2-1.Cl,2.27 ± 0.11,1.41 ± 0.12,2.16 ± 0.11,2.12 ± 0.15,2.89 ± 0.17,3.26 ± 0.26,0.725 (active)
Cc1cccc(-c2nn3c(c2-c2ccnc4ccc(C(N)=O)cc24)CCC3)n1,1.08 ± 0.046,1.22 ± 0.1,1.46 ± 0.12,0.903 ± 0.042,0.976 ± 0.16,1.12 ± 0.28,0.99 (active)
COc1ccc(OC)c(NC(=O)COc2cccc3c2OC(C)(C)C3)c1,0.489 ± 0.039,1.2 ± 0.095,1.22 ± 0.053,0.777 ± 0.054,0.912 ± 0.059,1.02 ± 0.077,0.976 (active)
CCOc1ccc(NC(=O)CC2Nc3cccc4cccc(c34)NC2=O)cc1 (configuration not stated),0.91 ± 0.066,1.01 ± 0.067,0.926 ± 0.077,0.884 ± 0.049,1.31 ± 0.083,1.25 ± 0.34,0.926 (active)
COc1nn(C)cc1C(=O)Nc1ccc(C(=O)NCCN2CCOCC2)cc1,1.02 ± 0.052,1.03 ± 0.083,0.893 ± 0.042,0.979 ± 0.049,1.28 ± 0.096,1.13 ± 0.23,0.994 (active)
O=C(CCC(=O)Nc1ccccc1)NN=Cc1ccc(Cl)cc1,1.01 ± 0.06,0.993 ± 0.062,1 ± 0.08,0.98 ± 0.036,1.48 ± 0.2,1.22 ± 0.13,1 (active)
Cc1ccc(COc2cccc(C=C3SC(=S)NC3=O)c2)cc1,0.611 ± 0.06,0.803 ± 0.13,0.992 ± 0.088,0.793 ± 0.08,1.18 ± 0.069,1.3 ± 0.11,1.02 (active)
NC(=O)c1ccccc1O,1.18 ± 0.28,1.01 ± 0.051,0.978 ± 0.085,0.945 ± 0.032,1.23 ± 0.14,1.19 ± 0.16,0.993 (active)
CN[C@H]1CC[C@@H](c2ccc(Cl)c(Cl)c2)c2ccccc21.Cl,0.407 ± 0.039,0.757 ± 0.049,1.49 ± 0.14,1.18 ± 0.1,1.27 ± 0.084,1.97 ± 0.23,0.258 (inactive)
CC(=C(C#N)C(=O)NCc1ccccc1)N(C)C,0.808 ± 0.077,0.883 ± 0.1,1.08 ± 0.11,0.966 ± 0.045,1.22 ± 0.1,1.26 ± 0.17,1.02 (active)
